The nature of test [1]: Cellular Toxicity (caspase-3) Jurkat (AID 655; active = well fitted curve in the direction sought with a large enough effect; an effect the other way counts as inactive or inconclusive;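 also: cells exposed to compound for 16 h at 37 °C before reading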). The conditions noted are these: Jurkat caspase-3 activation, luminescence; caspase-3 activation: at 92.2 µM (top of the series), DMSO = 0%, tamoxifen = 100%. In outline:
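Luminescent caspase-3/7 readout (aminoluciferin substrate cleavage) in human T-cell leukemia Jurkat cells after 16 hr compound exposure. Concentration-response normalized to DMSO and 100 uM tamoxifen; AC50 by standard Hill equation.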

A short description of test [2]: qHTS assay for small molecule antagonists of retinoid X receptor alpha signaling (AID 588546; active = well fitted inhibition curve with a large enough effect in the signal ratio, with a control signal flat, not every such curve was filed as active; the % refers to the signal ratio; also: potency is read from the fitted curve at half-maximal effect;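 as to max response: cells stimulated with 9-cis-retinoic acid as agonist; % is scaled to controls: 0 for no effect and ±100 for the full control effect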). To be noted: HEK293T RXRa-UAS-bla, beta-lactamase ratio, antagonist mode; measured here: W530 green channel, cytotoxicity proxy. In outline:
(§1)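 Beta-lactamase reporter inhibition, read as CCF4 fluorescence ratio (ex 405, em 460/530 nm) after 2 h at RT. HEK293T UAS-bla cells, 2500/well, were stimulated with 9-cis-RA at 500 or 100 nM final alongside test compound for 18 h at 37 C.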

Test [3] concerns the target Retinoic acid receptor RXR-alpha (Homo sapiens) (UniProt P19793). The description is as above. To be noted: HEK293T RXRa-UAS-bla, beta-lactamase ratio, antagonist mode. In outline:
as §1

The nature of test [4]: qHTS assay for small molecule agonists of the antioxidant response element (ARE) signaling pathway (AID 651741; active = well fitted activation curve with a large enough effect in the signal ratio; the % refers to the signal ratio; also: potency is read from the fitted curve at half-maximal effect). In outline:
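Quantitative HTS in HepG2 cells stably expressing an ARE-beta-lactamase reporter; 16 h compound exposure at 37 C, followed by 2 h room-temperature incubation with LiveBLAzer B/G FRET substrate and fluorescence measurement.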
(In general: In qHTS, concentration-response curves come from the screen itself.)

Test [5] in a line: Cell Viability - LYMP2-026 (AID 989; active = well fitted curve in the direction sought with a large enough effect; an effect the other way counts as inactive or inconclusive; also: nearly all actives have a fitted effect of over 50% in size; also: potency is read from the fitted curve at half-maximal effect). Put shortly:
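Human lymphoblastoid LYMP2-026 cells, 2500/well, exposed to compound 24 h at 37 C in complete medium. Viability as intracellular ATP by CellTiter-Glo luminescence; AC50 from Hill fits of qHTS concentration-response.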

Test [6] has as its target Glucocorticoid receptor (Homo sapiens) (UniProt P04150). Kind of test: qHTS assay for small molecule agonists of glucocorticoid receptor signaling (AID 588532; active = well fitted curve in the direction sought with a large enough effect in the signal ratio, with a control signal flat; the % refers to the signal ratio;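 also: 100% = dexamethasone at 0.1 µM and 0% = DMSO only wells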). The conditions noted are these: HeLa MMTV-bla, beta-lactamase ratio, agonist, 18 h; activation: stronger effect = higher value, percent of dexamethasone control, DMSO zero. Put shortly:
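Using MMTV-bla HeLa cells in medium with 1% stripped FBS and 25 mM HEPES, compounds were titrated and incubated overnight-length (18 h). Beta-lactamase cleavage of CCF4 was quantified by dual-emission fluorescence.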

Test [7] has the same target. Kind of test: qHTS assay for small molecule antagonists of glucocorticoid receptor signaling (AID 588533; active = well fitted inhibition curve with a large enough effect in the signal ratio, with a control signal flat, not every such curve was filed as active; the % refers to the signal ratio;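 also: cells stimulated with 2 nM dexamethasone as agonist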; also: potency is read from the fitted curve at half-maximal effect). Put shortly: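 Antagonist-mode qHTS: compound titrations added to GRE-bla HeLa cells, then dexamethasone 2 nM final; 18 h, 37 C. CCF4 FRET fluorescence normalized to dexamethasone and DMSO; IC50 from Hill fit.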
The target in test [8] is Vitamin D3 receptor (Homo sapiens) (UniProt P11473). Kind of test: qHTS assay for small molecule antagonists of vitamin D receptor signaling (AID 588541). Also: potency is read from the fitted curve at half-maximal effect. In outline:
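Antagonist-mode beta-lactamase reporter assay: HEK293T VDR-UAS-bla cells were exposed to titrated compound alongside 1-alpha,25-dihydroxyvitamin D3 at 3 nM final for 16 h. Values were normalized to the 50 nM agonist control and DMSO basal, with IC50 and efficacy from Hill equation fits.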

Test [9] is described as follows: NFAT Signaling Pathway (AID 444; active = well fitted curve in either direction with a large enough effect, not every such curve was filed as active;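 also: carbachol stimulus at about its EC50 of 1 µM final; % is scaled to controls: 0 for no effect and ±100 for the full control effect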). The conditions noted are these: Jurkat NFAT-bla M1, carbachol, beta-lactamase ratio, 5 h; at 17.2 µM (top of the series) unless noted. In outline: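 Read-out: CCF4 FRET ratio (460 nm/530 nm) after 1 h RT dye loading, used for %activity and AC50 from titration series. Cells: Jurkat NFAT-β-lactamase/M1 line, treated with compound plus 1 uM carbachol for 5 h, 37 °C.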

Test [10] is described as follows: Stat Signaling Pathway (AID 446; active = well fitted curve in either direction with a large enough effect, not every such curve was filed as active;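 also: ME-180 cervical cancer cells given 40 pM IL-6 alongside compound; SIE-controlled beta-lactamase reporter measured as 460/530 nm FRET emission ratio; % is scaled to controls: 0 for no effect and ±100 for the full control effect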). In outline:
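ME-180 SIE-bla cells; overnight plating; cpd + IL-6 40 pM, 5 h, 37 C; LiveBLAzer 2.5 h RT; 460/530 nm emission ratio. Normalized to 300 pM IL-6 and 125 nM JAK inhibitor controls.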

In test [11] the target is Retinoic acid receptor RXR-alpha (Homo sapiens) (UniProt P19793). In words: qHTS assay for small molecule agonists of retinoid X receptor alpha signaling (AID 588544).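 Also: 0% = DMSO basal wells and 100% = reference agonist.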
In test [12] the target is Thyroid hormone receptor beta (Homo sapiens) (UniProt P10828). In words: qHTS assay for small molecule agonists of thyroid hormone receptor beta signaling (AID 588545).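 Also: 0% = DMSO only and 100% = 10 nM T3.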 Put shortly:
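TR-UAS-bla GripTite HEK 293 cells (2500/well, medium with 2% charcoal/dextran FBS) were treated in agonist mode for 18 h at 37 C, titrated. Beta-lactamase was read by CCF4 ratio after 2 h; normalized to 10 nM T3 (100%) and DMSO, Hill-fitted for EC50 and efficacy.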

For test [13] the target is unchanged. Kind of test: qHTS assay for small molecule antagonists of thyroid hormone receptor beta signaling (AID 588547; active = well fitted inhibition curve with a large enough effect in the signal ratio, with a control signal flat, not every such curve was filed as active; the % refers to the signal ratio;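 also: cells stimulated with 0.4 nM T3 agonist during compound exposure; % is scaled to controls: 0 for no effect and ±100 for the full control effect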). To be noted: TR-UAS-bla HEK293, beta-lactamase ratio, antagonist mode, 18 h. Put shortly:
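Inhibition of T3-driven (0.4nM final) beta-lactamase reporter activity was measured over 0.59 nM to 92 uM compound after 18 h at 37 C. The cells were GripTite HEK293 TR-UAS-bla in charcoal/dextran-stripped serum, with CCF4 ratio read-out and IC50 from Hill fits.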

Test [14] addresses Nuclear receptor subfamily 1 group I member 2 (Rattus norvegicus) (UniProt Q9R1A7). In words: qHTS assay for small molecule activators of the rat pregnane X receptor (rPXR) signaling pathway (AID 651751; call rule not given here; also: 0% is about no effect). To be noted: rPXR reporter cells, luciferase (One-Glo), 24 h.
Test [15] can be described thus: qHTS assay for small molecule activators of the human pregnane X receptor (PXR) signaling pathway (AID 720659; call rule not given here; also: 0% is about no effect).
The target in test [16] is Estrogen receptor (Homo sapiens) (UniProt P03372). Kind of test: qHTS assay for small molecule agonists of estrogen receptor alpha signaling (AID 588514).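 Also: 0% = vehicle only and 100% = reference agonist; nearly all actives have a fitted effect of over 70% in size.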 Put shortly:
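ER-alpha-UAS-bla GripTite HEK293 cells, 5000/well in 2% charcoal/dextran-stripped FBS medium, treated with compound titrations 18 h at 37 C. CCF4 beta-lactamase read by fluorescence after 2 h RT; normalised to 20 nM 17-beta-estradiol (100%) and DMSO (0%), Hill fit for EC50 and efficacy.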

Test [17] concerns the target Bile acid receptor (Homo sapiens) (UniProt Q96RI1). In words: qHTS assay for small molecule agonists of farnesoid X receptor signaling (AID 588527).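 Also: 0% = vehicle basal and 100% = reference agonist.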 The conditions noted are these: HEK293T FXR-UAS-bla, beta-lactamase ratio, 16 h; activation: stronger effect = higher value. Put shortly: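 FXR-UAS-bla HEK293T, 10% dialyzed FBS; cpds up to 92 uM titration, 16 h 37 C; CCF4 dye 2 h RT; fluorescence. Normalized to chenodeoxycholic acid 100 uM (100%) and DMSO (0%); Hill fit gives EC50, efficacy.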

Test [18] in a line: qHTS assay for small molecule activators of the nuclear factor-kappa B (NF-kB) signaling pathway (AID 651749; active = well fitted activation curve with a large enough effect in the signal ratio; the % refers to the signal ratio; also: % of control where 0% means no effect). To be noted: NF-kB-bla ME-180 cells, beta-lactamase FRET ratio, 16 h; activation: stronger effect = higher value. In outline:
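Readout: beta-lactamase reporter driven by an NF-kB response element, detected fluorescently as loss of FRET. Cells were the ME-180 line, treated 16 hr at 37C with pin-transferred compound.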

Where “and” joins values, the source holds several entries; their conditions need not be identical. Identical values can stand only once. Results filed as inconclusive are left out. Calls of active or inactive are those of the source. Unless noted, calls follow the shape of the full dose curve.

Chain of Vitamin D3 receptor (Homo sapiens) (P11473 whole entry, looked up): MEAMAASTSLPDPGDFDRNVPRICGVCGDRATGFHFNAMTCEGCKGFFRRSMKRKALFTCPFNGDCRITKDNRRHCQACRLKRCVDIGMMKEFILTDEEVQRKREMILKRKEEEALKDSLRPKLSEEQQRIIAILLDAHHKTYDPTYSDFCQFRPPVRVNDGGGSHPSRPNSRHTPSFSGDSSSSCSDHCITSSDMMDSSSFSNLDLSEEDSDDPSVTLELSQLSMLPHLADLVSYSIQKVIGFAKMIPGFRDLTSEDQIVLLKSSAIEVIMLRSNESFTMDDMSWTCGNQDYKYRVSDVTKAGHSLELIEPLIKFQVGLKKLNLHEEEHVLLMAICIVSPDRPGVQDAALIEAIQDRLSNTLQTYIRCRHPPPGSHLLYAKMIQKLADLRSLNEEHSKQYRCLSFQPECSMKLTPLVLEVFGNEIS
Chain of Nuclear receptor subfamily 1 group I member 2 (Rattus norvegicus) (Q9R1A7 whole entry, looked up): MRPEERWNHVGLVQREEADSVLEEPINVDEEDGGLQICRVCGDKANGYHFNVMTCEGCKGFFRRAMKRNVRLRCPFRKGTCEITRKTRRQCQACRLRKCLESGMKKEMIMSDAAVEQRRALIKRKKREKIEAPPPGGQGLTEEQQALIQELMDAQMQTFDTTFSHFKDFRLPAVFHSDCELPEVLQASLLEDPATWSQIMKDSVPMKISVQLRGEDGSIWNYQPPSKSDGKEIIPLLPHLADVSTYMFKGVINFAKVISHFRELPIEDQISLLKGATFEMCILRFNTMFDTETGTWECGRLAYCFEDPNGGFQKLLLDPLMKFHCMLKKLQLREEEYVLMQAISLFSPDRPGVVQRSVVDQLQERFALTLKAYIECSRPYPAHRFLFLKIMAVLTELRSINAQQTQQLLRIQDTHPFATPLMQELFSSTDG
Chain of Estrogen receptor (Homo sapiens) (P03372 whole entry, looked up): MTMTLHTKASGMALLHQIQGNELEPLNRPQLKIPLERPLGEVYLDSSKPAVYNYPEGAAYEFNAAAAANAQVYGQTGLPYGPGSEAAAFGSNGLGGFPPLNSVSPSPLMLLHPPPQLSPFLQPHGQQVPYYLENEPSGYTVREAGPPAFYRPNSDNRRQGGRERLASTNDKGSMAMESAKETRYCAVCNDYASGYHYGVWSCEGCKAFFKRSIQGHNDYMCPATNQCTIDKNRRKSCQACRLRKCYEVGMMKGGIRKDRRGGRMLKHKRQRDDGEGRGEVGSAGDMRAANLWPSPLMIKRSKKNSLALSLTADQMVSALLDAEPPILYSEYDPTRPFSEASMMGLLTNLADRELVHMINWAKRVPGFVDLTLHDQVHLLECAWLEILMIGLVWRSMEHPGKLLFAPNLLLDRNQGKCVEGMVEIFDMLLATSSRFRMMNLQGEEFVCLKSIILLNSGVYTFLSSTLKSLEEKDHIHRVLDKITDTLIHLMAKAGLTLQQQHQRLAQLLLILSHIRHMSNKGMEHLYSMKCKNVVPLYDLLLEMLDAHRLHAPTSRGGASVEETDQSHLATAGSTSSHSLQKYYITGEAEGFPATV
Chain of Bile acid receptor (Homo sapiens) (Q96RI1 whole entry, looked up): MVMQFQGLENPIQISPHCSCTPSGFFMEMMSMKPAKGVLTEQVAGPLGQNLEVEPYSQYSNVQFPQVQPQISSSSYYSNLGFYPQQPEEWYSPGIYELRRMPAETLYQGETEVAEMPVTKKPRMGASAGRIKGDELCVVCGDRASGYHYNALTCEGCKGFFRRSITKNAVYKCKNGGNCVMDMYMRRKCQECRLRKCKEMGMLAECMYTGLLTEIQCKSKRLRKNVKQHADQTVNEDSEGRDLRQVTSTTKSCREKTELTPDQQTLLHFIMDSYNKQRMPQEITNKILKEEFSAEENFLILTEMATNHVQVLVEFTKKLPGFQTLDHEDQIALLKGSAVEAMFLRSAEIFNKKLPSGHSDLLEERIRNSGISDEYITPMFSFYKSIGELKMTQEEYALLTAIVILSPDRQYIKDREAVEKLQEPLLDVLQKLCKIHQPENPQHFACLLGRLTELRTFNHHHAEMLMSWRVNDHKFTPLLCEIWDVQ
Chain of Retinoic acid receptor RXR-alpha (Homo sapiens) (P19793 whole entry, looked up): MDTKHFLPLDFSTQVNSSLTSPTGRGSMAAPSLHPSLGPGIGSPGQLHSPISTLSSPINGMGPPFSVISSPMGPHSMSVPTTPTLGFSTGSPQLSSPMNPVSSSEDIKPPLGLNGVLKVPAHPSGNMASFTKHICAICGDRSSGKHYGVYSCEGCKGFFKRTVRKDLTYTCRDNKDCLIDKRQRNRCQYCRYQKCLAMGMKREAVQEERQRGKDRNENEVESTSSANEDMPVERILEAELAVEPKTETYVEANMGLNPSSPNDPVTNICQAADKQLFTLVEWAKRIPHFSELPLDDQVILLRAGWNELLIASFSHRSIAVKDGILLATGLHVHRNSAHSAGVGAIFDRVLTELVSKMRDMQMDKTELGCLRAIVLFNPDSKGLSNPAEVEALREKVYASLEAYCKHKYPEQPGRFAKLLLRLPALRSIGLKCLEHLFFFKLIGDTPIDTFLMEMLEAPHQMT
Chain of Glucocorticoid receptor (Homo sapiens) (P04150 whole entry, looked up): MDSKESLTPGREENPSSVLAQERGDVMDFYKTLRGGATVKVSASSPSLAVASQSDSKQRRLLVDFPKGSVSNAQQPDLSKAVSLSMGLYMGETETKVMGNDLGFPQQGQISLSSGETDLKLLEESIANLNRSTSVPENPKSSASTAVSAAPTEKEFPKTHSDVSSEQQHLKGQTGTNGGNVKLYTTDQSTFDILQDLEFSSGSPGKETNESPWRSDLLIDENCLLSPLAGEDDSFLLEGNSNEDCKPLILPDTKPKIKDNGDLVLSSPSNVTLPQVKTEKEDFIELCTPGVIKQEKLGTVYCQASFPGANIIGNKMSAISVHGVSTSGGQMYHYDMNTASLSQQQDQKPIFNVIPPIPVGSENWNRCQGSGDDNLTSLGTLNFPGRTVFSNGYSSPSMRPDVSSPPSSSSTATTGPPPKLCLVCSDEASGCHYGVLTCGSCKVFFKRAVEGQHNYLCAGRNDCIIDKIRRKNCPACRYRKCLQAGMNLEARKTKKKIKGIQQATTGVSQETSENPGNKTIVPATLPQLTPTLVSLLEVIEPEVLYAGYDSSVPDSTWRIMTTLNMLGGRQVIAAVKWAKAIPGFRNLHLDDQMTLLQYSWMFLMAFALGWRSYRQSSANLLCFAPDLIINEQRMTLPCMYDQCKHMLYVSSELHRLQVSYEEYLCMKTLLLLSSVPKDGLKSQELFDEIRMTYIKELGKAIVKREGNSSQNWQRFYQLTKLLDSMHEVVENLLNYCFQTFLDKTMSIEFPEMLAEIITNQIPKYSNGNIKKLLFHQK
Chain of Thyroid hormone receptor beta (Homo sapiens) (P10828 whole entry, looked up): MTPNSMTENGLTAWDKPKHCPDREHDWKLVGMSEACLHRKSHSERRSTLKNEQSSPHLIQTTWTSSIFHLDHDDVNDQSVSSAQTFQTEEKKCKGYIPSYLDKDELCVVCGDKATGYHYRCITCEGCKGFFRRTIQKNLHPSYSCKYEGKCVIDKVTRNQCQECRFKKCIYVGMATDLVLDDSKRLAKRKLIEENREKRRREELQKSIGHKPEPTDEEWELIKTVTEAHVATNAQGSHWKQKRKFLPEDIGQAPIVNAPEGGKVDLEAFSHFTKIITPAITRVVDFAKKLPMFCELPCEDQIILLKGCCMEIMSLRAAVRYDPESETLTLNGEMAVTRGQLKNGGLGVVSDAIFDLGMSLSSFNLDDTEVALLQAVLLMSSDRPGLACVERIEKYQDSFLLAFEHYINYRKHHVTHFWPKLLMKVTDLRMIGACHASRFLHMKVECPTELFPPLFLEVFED

Take `CC(C)CC(C)Nc1ccc(Nc2ccccc2)cc1` (centres undefined): the caspase-3 activation in test [1] was 17.5% (inactive). For the same compound, the max response in [2] was -4.53%; in test [3], -33.2% (inactive). Also, the Potency in test [4] was 59.6 µM (active).

Take `[CH3][Hg][Cl]`: the caspase-3 activation in test [1] was -8.35% (inactive). The Potency in test [5] was 5.01 µM (active); in [7], 11.2 µM (active); in test [8], 3.16 µM (active); in test [3], 2.24 µM (active); in test [4], 23.7 µM (active). The activation in [6] was -4.13% (inactive). For the same compound, the max response in test [2] is -30.3%.

Regarding `Cn1c(O)c(C(=O)c2ccccc2Cl)c(=O)n(C)c1=O`, the activity change, negative = inhibition in [9] was 6.46% (inactive). The outcome in test [10] was inactive.

Take `ClC1=C(Cl)C2(Cl)C3C(Cl)C(Cl)CC3C1(Cl)C2(Cl)Cl` (centres undefined): the caspase-3 activation in test [1] is 81.5% (active). In [6], the activation is 17.3% (inactive). Further, the Potency entry in test [8] is “inactive”. For the same compound, the Potency in [4] was 66.8 µM (active).

As for `C#CCO`, the caspase-3 activation in [1] was -1.9% (inactive). The Potency entry in [5], in [7], in [8], in [11] and in [12] was “inactive” each time. Besides, the activation in test [6] was 0.566% (inactive). Further, the max response in test [2] is -7.57%; in test [3], 24.4% (inactive); in test [14] it was 1.29% (inactive). Also, the activity change % (negative = inhibition) in test [13] is -4.81% (inactive). Moreover, the compound was called inactive in test [15].

Turning to `O=C(Nc1ccncc1)c1c(O)c2ccccc2n(Cc2ccccc2)c1=O`, the activity change, negative = inhibition in test [9] is 22.9% (inactive).

For `OC(c1ccc(Cl)cc1)(c1ccc(Cl)cc1)C(Cl)(Cl)Cl`, the Potency entry in test [5], in test [16], in test [7], in [11] and in [12] was “inactive” in each case. Further, the activation in test [17] is 3.21% (inactive) and 2.17% (inactive); in [6], 4.22% (inactive); in [18] it was -0.969% (inactive). For the same compound, the max response in test [2] is -2.98%; in test [3], 3.94% (inactive); in test [14], -0.762% (inactive) and 6.21% (inactive). In addition, the activity change % (negative = inhibition) in [13] was -3.99% (inactive). For the same compound, in test [15], the compound was classed as inactive.

`[Cd+2].[Cl-].[Cl-]`: the caspase-3 activation in test [1] is -2.73% (inactive). Further, the Potency entry in test [12] is “inactive”.

Regarding `Clc1ccc(C(c2ccc(Cl)cc2)C(Cl)Cl)cc1`, the caspase-3 activation in test [1] is 22.6% (inactive). Further, the Potency result in test [5], in [16], in test [11] and in test [12] was “inactive” in each case. The activation in test [17] was 3.84% (inactive); in test [6], -2.1% (inactive). Besides, the activity change % (negative = inhibition) in test [13] was -7.83% (inactive) and -28.4% (inactive).

Source of the values: PubChem BioAssay (NCATS).
